# Measurements as given in the supplement of paper PMC3545927.
# Some of the results follow. How many sequences the whole screen found active is unknown.
# Biological target: furin, P09958
# Assay: furin cleavage Z-score vs untreated control; higher = more cleavage, active = 3.5 or more, inactive = 1 or less, 8 variable residues between constant flanks
# Method in brief: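 Sequencing of released DNA, tagged with adapters by PCR, gave read counts used as abundance. That DNA was freed when purified furin cut N-terminally bead-bound 8-mer peptides fused to a cDNA oligonucleotide, in 0.01 ml reactions at 1:10 enzyme:substrate in 50 mM HEPES pH 7.5 with CaCl2 and NaCl, lasting 7.5, 15 or 30 min. The cleavage Z-score was the lowess-adjusted log count versus furin-free reactions, scaled by median absolute deviation.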
# Chain of furin, P09958 (P09958 whole entry): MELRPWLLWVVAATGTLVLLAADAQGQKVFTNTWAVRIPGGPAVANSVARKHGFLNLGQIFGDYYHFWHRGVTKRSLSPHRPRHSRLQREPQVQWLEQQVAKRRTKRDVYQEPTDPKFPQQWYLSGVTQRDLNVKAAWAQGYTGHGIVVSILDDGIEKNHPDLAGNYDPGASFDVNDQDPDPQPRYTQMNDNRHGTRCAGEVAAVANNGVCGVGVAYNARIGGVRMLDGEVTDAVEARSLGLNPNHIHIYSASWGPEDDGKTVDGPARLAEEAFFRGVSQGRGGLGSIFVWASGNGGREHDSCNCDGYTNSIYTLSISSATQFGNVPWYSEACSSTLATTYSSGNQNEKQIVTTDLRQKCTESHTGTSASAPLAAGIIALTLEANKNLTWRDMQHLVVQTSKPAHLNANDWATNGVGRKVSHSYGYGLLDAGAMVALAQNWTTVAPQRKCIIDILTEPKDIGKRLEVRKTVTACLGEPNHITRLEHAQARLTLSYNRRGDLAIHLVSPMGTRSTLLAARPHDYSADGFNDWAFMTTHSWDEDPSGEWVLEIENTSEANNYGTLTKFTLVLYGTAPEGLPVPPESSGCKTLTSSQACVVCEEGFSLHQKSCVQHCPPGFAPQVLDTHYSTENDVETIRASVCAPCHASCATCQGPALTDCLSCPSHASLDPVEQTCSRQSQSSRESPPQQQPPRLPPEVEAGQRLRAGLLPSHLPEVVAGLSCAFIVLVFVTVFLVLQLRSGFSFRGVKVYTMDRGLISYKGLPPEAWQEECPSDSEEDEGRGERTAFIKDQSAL
Sequence,furin cleavage Z-score (7.5 min),furin cleavage Z-score (15 min),furin cleavage Z-score (30 min)
CAEVVTSTWYAGNASASA [HC2249],-1.56 (inactive),-0.21 (inactive),-0.098 (inactive)
CALKKRSYFGAGNASASA [FS-2870],0.606 (inactive),0.802 (inactive),1.4
CAEVVNSTWVAGNASASA [HC138],0.467 (inactive),-0.699 (inactive),1.06
CAGAGRARRRAGNASASA [FS-995],-0.00606 (inactive),2.14,1.07
CALLSRKRRRAGNASASA [FS-1539],11.7 (active),12.2 (active),9.16 (active)
CALLSRPLRGAGNASASA [FS-1229],-0.34 (inactive),-0.208 (inactive),-1.05 (inactive)
CALLSRKKREAGNASASA [FS-271],8.61 (active),6.86 (active),6.5 (active)
CAPPSREKKVAGNASASA [FS-1051],-1.64 (inactive),-0.193 (inactive),0.495 (inactive)
CAPPSRARRRAGNASASA [FS-73],5.98 (active),6.69 (active),6.77 (active)
CADVNRLKREAGNASASA [FS-648],14.4 (active),13.9 (active),11.5 (active)
CAWLEVVTSTAGNASASA [HC2268],0.509 (inactive),1.8,1.63
CALLFLLLADAGNASASA [HC521],-0.353 (inactive),-1.02 (inactive),-2.28 (inactive)
CALLSRVRREAGNASASA [FS-1540],7.59 (active),6.32 (active),5.92 (active)
CALLSRRPRDAGNASASA [FS-611],10.2 (active),10.5 (active),8.78 (active)
CATKSRKKREAGNASASA [FS-1493],12.1 (active),10.8 (active),8.58 (active)
CALLFRSNRDAGNASASA [FS-822],5.19 (active),4.77 (active),4.55 (active)
CALLSPRGSRAGNASASA [HC209],0.623 (inactive),-0.229 (inactive),0.325 (inactive)
CAALWRVSAEAGNASASA [HC1201],-1.28 (inactive),-0.15 (inactive),-1.16 (inactive)
CALLSCLTVPAGNASASA [HC251],-1.14 (inactive),0.458 (inactive),-0.633 (inactive)
CAFEECSQHLAGNASASA [HC1667],1.36,0.54 (inactive),-0.544 (inactive)
CAHNSRKKREAGNASASA [FS-1340],11.8 (active),13.6 (active),9.48 (active)
CAFHYVTGMTAGNASASA [HC1210],0.168 (inactive),-0.792 (inactive),-0.653 (inactive)

Sequence,furin cleavage Z-score (7.5 min),furin cleavage Z-score (15 min),furin cleavage Z-score (30 min)
CAGFGAYMSKAGNASASA [HC792],1.73,-1.14 (inactive),1.32
CARKAKEEGTAGNASASA [FS-2957],-0.545 (inactive),1.07,-0.377 (inactive)
CARARRQLGTAGNASASA [FS-3184],4.41 (active),5.24 (active),4.88 (active)
CARKARALGTAGNASASA [FS-2034],7.98 (active),9.85 (active),7.74 (active)
CAEVNCHRPSAGNASASA [HC2361],1.09,1.04,-0.207 (inactive)
CAPFDLLDFNAGNASASA [CS3],-0.762 (inactive),-0.626 (inactive),-1.52 (inactive)
CAMREVPCHRAGNASASA [HC2426],-1.33 (inactive),-0.795 (inactive),-0.936 (inactive)
CAARARNKREAGNASASA [FS-217],9.23 (active),10.8 (active),7.52 (active)
CARKKKHRKNAGNASASA [FS-2265],0.00727 (inactive),-0.00103 (inactive),-1.45 (inactive)
CAARAAWETAAGNASASA [HC1567],1.07,0.154 (inactive),-0.51 (inactive)
CANQRRNKREAGNASASA [FS-279],13.2 (active),11.8 (active),8.6 (active)
CAARAQAPPPAGNASASA [HC958],-1.14 (inactive),-1.1 (inactive),-1.17 (inactive)
CAARARHRKNAGNASASA [FS-1512],3.46,4.75 (active),6.6 (active)
CAEGCGWAGWAGNASASA [HC205],-0.871 (inactive),1.45,-1.04 (inactive)
CATESDIRTEAGNASASA [HC1485],-0.326 (inactive),-0.524 (inactive),-0.55 (inactive)
CAVVCCSMSRAGNASASA [HC2093],0.591 (inactive),1.03,0.426 (inactive)
CARWKRQNFHAGNASASA [FS-2471],1.47,0.449 (inactive),3.01
CARWKRTQSQAGNASASA [FS-2845],-0.543 (inactive),1.6,1.76
CARWKRYQRSAGNASASA [FS-142],9.87 (active),10.7 (active),9.68 (active)
CARWKRYRRWAGNASASA [FS-1077],10.1 (active),12.1 (active),10.9 (active)
CARWGRYEGGAGNASASA [FS-2844],-0.438 (inactive),-2.78 (inactive),-1.36 (inactive)
CARWKRTQRHAGNASASA [FS-2623],8.7 (active),11.5 (active),8.86 (active)
